Bioassay records as filed in PubChem BioAssay.
The sample as a whole holds a higher share of hits than the screen did.
Bm FixLJ act – B. multivorans fixK reporter activation. z-score (no concentration beside the values). 29,000 tested, 0.3% active. B. multivorans fixK-promoter GFP reporter, 18 h; hits give high values;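 active = replicate mean overnight rise in green fluorescent reporter signal, 3 or more SD over negative controls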
Hits are given with their value; i = inactive.

SMILES	Bm FixLJ act
CC1CCc2noc(NC(=O)c3ccccc3[N+](=O)[O-])c2C1 (configuration not stated)	3.6
COc1ccc(C2=C(Nc3ccc(C)c(C)c3)c3ccccc3C2=O)cc1	i
Cc1cc(C)n2ncc(-c3nccn3-c3ccc(N4CCCC4=O)cc3)c2n1	i
Cc1[nH]cnc1-c1nccn1C1CCCC1OCc1ccccc1 (configuration not stated)	i
O=C(Nc1onc2c1CCCC2)c1ccc(Cl)cc1	i
O=C(Cn1ncc2c3ccccc3n(Cc3ccccc3)c2c1=O)NCc1ccccc1	i
O=C(Cn1ncc2c3ccccc3n(Cc3cccc(Cl)c3)c2c1=O)NC1CCCCCC1	23
CN1CCN(C(=O)Cn2ncc3c4ccccc4n(Cc4ccc(Cl)cc4)c3c2=O)CC1	i
CCCCN(CC)CCCNC(=O)Cn1ncc2c3ccccc3n(Cc3ccccc3F)c2c1=O	i
Cc1ccc2nc(Nc3cccc(Cl)c3C)c(-n3nc(C)cc3C)nc2c1	i
O=C(NCc1cccc(Cl)c1)c1ccc2c(Cl)c3c(nc2c1)CCCC3	i
O=C(Cn1ncc2c3ccccc3n(Cc3cccc(Cl)c3)c2c1=O)NCc1cccs1	10.7
CCCCN(CC)CCCNC(=O)Cn1ncc2c3ccccc3n(C)c2c1=O	i
O=C(c1ccc[nH]1)N1CCN(C(=O)C(c2ccccc2)C2CCCC2)CC1 (configuration not stated)	i
COc1ccc(CC(=O)N2CC(O)C(Cc3cc(C)[nH]n3)C2)cc1OC (configuration not stated)	i
Nc1ccc(S(=O)(=O)[O-])cc1.Nc1ccc(S(=O)(=O)[O-])cc1.[Zn+2]	i
CC(CCc1ccccc1)NC(=O)Cn1ncc2c3ccccc3n(Cc3ccccc3F)c2c1=O (configuration not stated)	i
CC(CCc1ccccc1)NC(=O)Cn1ncc2c3ccccc3n(Cc3cccc(Cl)c3)c2c1=O (configuration not stated)	25.8
Fc1cccc(CN2CCn3nc(CNc4cnccn4)cc3C2)c1	i
O=C(O)COc1ccc(CN2CCN3CCCCC3C2)cc1 (configuration not stated)	i
O=C(Cn1ncc2c3ccccc3n(Cc3ccc(F)cc3)c2c1=O)NC1CCCCCC1	i
CC1CCN(C(=O)Cn2ncc3c4ccccc4n(Cc4ccc(Cl)cc4)c3c2=O)CC1	7.3
Cn1c2ccccc2c2cnn(CC(=O)NCc3ccc(Cl)cc3)c(=O)c21	i
Cc1ccc(C)c(C(=O)N2CCC[C@]3(C2)CN(c2ncccn2)CCC3O)c1 (some centres not stated)	i
CCOc1cc(C2C(C(=O)OC)=C(C)NC3=C2C(=O)c2ccccc23)c(Br)cc1OC (configuration not stated)	i
SMILES	Bm FixLJ act
Cn1ccc(NC(=O)CN2CCCC(CNC(=O)Cc3cccnc3)C2)n1 (configuration not stated)	i
Cc1cccc(-c2nc(CNC(=O)C3CC(=O)N(C(C)C)C3)cs2)c1 (configuration not stated)	i
CC(C)Cn1cncc1CNC(=O)c1coc2c1C(=O)CCC2	i
CC(C)c1nc(CCNC(=O)N2CCC(Oc3cccnc3)CC2)no1	i
COc1ccc(CN2CCN(c3ncccc3C(N)=O)CC2)cc1Cn1cccn1	i
Cn1ccc2c(C(=O)N(CCO)Cc3nccs3)cccc21	i
Nc1c(C(=O)Nc2ccccc2Br)sc2nc(-c3cccs3)ccc12	i
CCOc1cc(Br)c(C2C(C(=O)OC)=C(C)NC3=C2C(=O)c2ccccc23)cc1OCC (configuration not stated)	i
COc1ccccc1Nc1nc2ccc(Cl)cc2nc1-n1nc(C)cc1C	3.2
CC(C)(C)c1ccc(C2Sc3ccccc3NC3=C2C(=O)c2ccccc23)cc1 (configuration not stated)	3.48
CCN(CCc1nc2ccc(F)cc2[nH]1)C(=O)NCc1c(C)noc1C	i
COc1ccccc1CNC(=O)CCc1c(C)c2cc3c(C)c(C)oc3cc2oc1=O	3.5
CCN(CCS(=O)(=O)c1ccc(C)cc1)Cc1nnc(C)o1	i
Cc1c2cnn(CC(=O)NCc3ccccc3)c(=O)c2c(C)n1Cc1cccc(Cl)c1	i
CCOC(=O)COc1ccc(C2C(C(=O)OC)=C(C)NC3=C2C(=O)c2ccccc23)cc1Cl (configuration not stated)	4.06
Cc1ccccc1-c1cccc(C(=O)N2CCn3nc(CCC(=O)O)cc3C2)c1	i
COc1ccc(CN2CCN(c3ncccc3C#N)CC2)cc1Cn1cncn1	i
O=C(Cn1ncc2c3ccccc3n(Cc3cccc(Cl)c3)c2c1=O)NCCC1=CCCCC1	13
Cc1ccc(C)c(N2CCN(C3=C(c4ccccc4)C(=O)c4ccccc43)CC2)c1	i
